Measured values published in PubChem BioAssay (NCI).
This is part of a sample that, as a whole, favours compounds with a hit. Of some 83,000 tested, about 20% had one in any assay.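 Values shown are percent growth following 48 h exposure of cells in 96-well plates to a single concentration of compound; below 10 was considered active.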 Values without a mark were called inactive. Activity calls are given as the source filed them.

Columns and labels:
Assay in all cases: NCI-60 one-dose screen, 48 h (100 = growth as untreated, 0 = no growth, -100 = all killed)
Details in all cases: 10 µM unless noted
[1] = tested on: NCI-H23 lung
[2] = tested on: NCI-H226 lung
[3] = tested on: NCI-H322M lung
[4] = tested on: HOP-62 NSCLC
[5] = tested on: NCI-H460 lung
[6] = tested on: HOP-92 NSCLC
[7] = tested on: NCI-H522 lung
[8] = tested on: A549/ATCC NSCLC
[9] = tested on: 786-0 renal
[10] = tested on: COLO 205 colon

Row | Structure (SMILES) | growth [1] | growth [2] | growth [3] | growth [4] | growth [5] | growth [6] | growth [7] | growth [8] | growth [9] | growth [10]
1 | CC(=O)N[C@@H](CCC(N)=O)C(=O)O | 92.6% | 87.9% | 111% | 102% | 105% | 61.3% | 103% | 88.2% | 82.6% | 124%
2 | Nc1nonc1-c1nc2ccccc2n1Cc1ccc(F)cc1 | 70.6% | 69.3% | 69.8% | 56.7% | 49.3% | 65% | 4.81% (active) | 39.1% | 76.4% | 42.8%
3 | C[C@]12CCc3nc(Nc4ccc(O)cc4)sc3C1=CC[C@@H]1[C@@H]2CC[C@]2(C)/C(=N/NC(N)=S)CC[C@@H]12 | 1.05% (active) | 55.4% | 4.16% (active) | -24.5% (active) | -72% (active) | -19.3% (active) | -55.2% (active) | -26.7% (active) | -73.6% (active) | -40.5% (active)
4 | CCN(CC)CCCC(C)N/C(c1cccc(OC)c1)=c1\c(=O)[nH]n(-c2c3ccccc3nc3ccccc23)c(=O)\c1=C(/NC(C)CCCN(CC)CC)c1cccc(OC)c1 (stereo not given) | -26.3% (active) | -25.2% (active) | -37.7% (active) | -22.5% (active) | -34.1% (active) | -70% (active) | -85.6% (active) | -59.2% (active) | 3.27% (active) | -90.1% (active)
5 | CCN(CC)CCCCCCCNc1cc(OC)cc2c(C)ccnc12 | 87.6% | 86.6% | 94.8% | 93.3% | 85.2% | 57.5% | 71.4% | 94.7% | 80.8% | 72.9%
6 | Oc1ccc(Nc2ncnc3c2sc2ncccc23)cc1 | 11.2% | 42.6% | 47% | 9.02% (active) | 9.18% (active) | 28.5% | 33.6% | 26.9% | 12.5% | 36%
7 | Clc1ccc2c(c1)-c1ccccc1C1=NCCN12 | 33.4% | 24.7% | 25.3% | 45.9% | 8.92% (active) | 58.6% | 23.2% | 13% | 44.8% | 7.28% (active)
8 | COCCCNCC(=O)Nc1c(C)cccc1C | 110% | 106% | 139% | 107% | 116% | 103% | 112% | 96.7% | 93.8% | 109%
9 | Cc1nc2ccc(Nc3nc(NCCN4CCOCC4)nc(Nc4ccc(F)cc4)n3)cc2n1Cc1ccccc1 | 67% | 72.1% | 64.1% | 47.8% | 29.4% | 30.3% | 58.7% | 46.3% | 4.17% (active) | 1.19% (active)
10 | Cc1nc2c(-c3cnc(N)nc3)nc(N3CCOCC3)nc2n1C(C)C | 16.5% | -1.05% (active) | -5.38% (active) | -12.7% (active) | 12.2% | -17.2% (active) | 4.22% (active) | -1.09% (active) | -8.16% (active) | -2.93% (active)
11 | COCCOCCOCc1n(Cc2ccc3ccccc3n2)c2ccccc2[n+]1Cc1ccc2ccccc2c1 | 1.03% (active) | 28.1% | 26.8% | 11.7% | 7.94% (active) | -18.2% (active) | 0.793% (active) | 22.5% | 21.2% | -73.3% (active)
12 | Cc1cc(C)c([O-])c(CN(C)CCN(C)Cc2cc(C)cc(C)c2[O-])c1.O=C([O-])c1cccc(C(=O)[O-])n1.[Ti+4] | 10.4% | 31% | 8.44% (active) | 12.5% | -68.7% (active) | -53.1% (active) | -47% (active) | 23.3% | 11.9% | 2.03% (active)
13 | COc1cc(/C=C/C(=O)c2c(C)nc3ccccc3c2C)ccc1OCCCOc1cc2c(cc1OC)C(=O)N1CCC[C@H]1C=N2 | -19.5% (active) | -4.56% (active) | -58.6% (active) | -6.66% (active) | -61% (active) | -45.1% (active) | -56.9% (active) | 2.42% (active) | -47.9% (active) | -85.9% (active)
14 | O=[N+]([O-])c1cccc(N=C(Nc2cccc([N+](=O)[O-])c2)c2ccccc2)c1 | 86.4% | 91.6% | 81.2% | 89.9% | 102% | 47.4% | 59.5% | 79.9% | 83.6% | 109%
